Here are results for 16 compounds from PubChem BioAssay (NCI).

Compounds without any hit were thinned out: in the full panel of roughly 83,000, 20% have a hit.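 The test compound was applied at a single concentration to cells in 96-well plates for 48 hours, and percent growth was recorded.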 A number with no mark means an inactive call. Calls of active or inactive are those of the source. Rule for the calls: active = growth percent below 10; inactive = the rest.

This experiment deals with A549/ATCC NSCLC. The experiment is described as follows: NCI-60 one-dose screen, 48 h (100 = growth as untreated, 0 = no growth, -100 = all killed). Particulars: 10 µM unless noted.
In the case of `COc1ccc(OC)c(/C=N/Nc2ncnc3c2c(C)nn3C)c1`, the growth was 104%.
To `Cc1c[n+](Cc2ccc3ccccc3c2)cn1Cc1ccc2ccccc2c1` belongs 60.5%; to `COc1cc(OC)c(/C=C/C(=O)c2c(OC)cccc2OC)c(OC)c1`, 6.84% (active); to `COC(=O)c1c(C)nc(C)c2c1C(=O)C(Br)=C(NCc1ccccc1)C2=O`, 18.2%.
As for `CCNCCNc1cc(-c2ccc(C(F)(F)F)cc2)c(C#N)c2nc3ccccc3n12`, the figure is -76.4% (active); as for `CSc1nc2ccccc2cc1/C=[N+](\[O-])c1ccccc1`, 97.6%; as for `CC(=O)Oc1ccc(N2C(=O)C(Cl)=C(Nc3cccc(C(F)(F)F)c3)C2=O)cc1`, 93.9%.
To `CC(=O)Oc1ccc(C)cc1C` belongs 100%; to `O=C(Nc1ccc(Oc2cccc(Cl)c2)c(Cl)c1)c1cnccn1`, 23.9%; to `CCC(=O)Oc1ccc(-c2ccccc2)cc1Br`, 105%.
With `CCN(CC)CC(O)COc1c(Br)c(Br)c(Br)c2c1OC(C)(C)C2` (stereo unspecified), the growth was 132%.
Take `Fc1cc2c(cc1Cl)N(c1ncnc3ccc(-c4ccc5n[nH]nc5c4)cc13)CC2`: the growth was 77.5%.
As for `Nc1c(C(=O)Nc2ccncc2)sc2nc3c(cc12)C(O)CCC3` (stereo unspecified), the growth is 91.9%.
As for `CCOC(=O)c1cc2c(n1Cc1cc(OC)c(OC)c(OC)c1)-c1nc(N)sc1CCC2`, the figure is 28%; as for `Cc1ccc(Nn2c(SCC(=O)Nc3nc(-c4ccccc4)cs3)nc(C)c2C)cc1`, 46.3%.
On to `O=C(NCc1ccc(Cl)cc1Cl)C1CCC(=O)N1c1cccs1` (stereo unspecified), for which the growth is 86.3%.
